# Results published in PubChem BioAssay (Tox21).
# A number with no mark means an inactive call. Calls of active or inactive are those of the source. The call rests on the fitted dose curve; in most records, active means well fitted activation curve with a large enough effect in the repeat runs; inconclusive means weak or mixed curves; inactive means flat fitted curve, though single readings scatter.
# Biological target: KiSS-1 receptor (Homo sapiens) (UniProt Q969F8)
# Assay: Human kisspeptin (KISS1R) small molecule agonists, calcium flux assay in KISS1R-HEK293 cells (AID 1920064)
# Conditions: KISS1R-HEK293, calcium flux fluorescence, agonist; series mostly up to 76.8 µM
# Description: National Center for Advancing Translational Sciences [NCATS]
# Division of Preclinical Innovation [DPI]
# U.S. Environmental Protection Agency [EPA]
# National Institutes of Environmental Health Sciences [NIEHS]
# National Toxicology Program [NTP]
# U.S. Food and Drug Administration [FDA]
# Kisspeptin and its receptor KISS1R play key roles in mammalian reproduction due to their involvement in the onset of puberty and control of the hypothalamic-pituitary-gonadal axis such as regulates GnRH release from the hypothalamus. The kisspeptin/KISS1R system also plays a direct role in peripheral organs (including the ovary, testis, uterus, and placenta) and is implicated in reproductive diseases such as miscarriage and polycystic ovary syndrome (PCOS). Abnormal KISS1R activity is associated with abnormal puberty, infertility, endometriosis, and hormone-dependent tumors. The KISS1 receptor (KISS1R, also called GPR54), a G-protein-coupled receptor (GPCR), acts (through phospholipase C) to increase intracellular inositol trisphosphate and then release intracellular calcium stores. Cell-based KISS1R-HEK293 assay is using HEK293 cells that have been genetically engineered to express the human KISS1R, which activity can be measured by calcium signaling. A compound/drug can activate (agonist) KISS1R that can be monitored by levels of intracellular calcium.
# KISS1R-HEK293 cells developed by Codex Corp contain human KISS1R gene, which was stably integrated into HEK 293 cells. The compound activation can be detected by fluorescence intensity via calcium flux assay. This cell line has been used to screen the Tox21 10K compound library to identify agonists of KISS1R.
# KISS1R-Hek293 cells were dispensed at 1500 cells/4uL/well in 1536-well black wall/clear bottom plates using a multidrop dispenser. After the assay plates were incubated at a 37 C/5% CO2 incubator for 18 hours, 4 microL of Calcium Dye Solution was added to each well. The plates were incubated at 37 C for 1 hour. And then 23 nL of compounds dissolved in DMSO, positive controls, or DMSO only was transferred to the assay plate by a pin tool station. The fluorescence intensity in the plates was measured using FDSS 7000EX kinetic plate reader with a filter set of Ex/Em=480/540 for 3 min at 1 sec intervals. Each test compound was measured at 15 concentrations and in triplicates.
# On the % scale 0 is the no-effect control and ±100 the full control effect.
# Chain of KiSS-1 receptor (Homo sapiens) (Q969F8 whole entry, looked up): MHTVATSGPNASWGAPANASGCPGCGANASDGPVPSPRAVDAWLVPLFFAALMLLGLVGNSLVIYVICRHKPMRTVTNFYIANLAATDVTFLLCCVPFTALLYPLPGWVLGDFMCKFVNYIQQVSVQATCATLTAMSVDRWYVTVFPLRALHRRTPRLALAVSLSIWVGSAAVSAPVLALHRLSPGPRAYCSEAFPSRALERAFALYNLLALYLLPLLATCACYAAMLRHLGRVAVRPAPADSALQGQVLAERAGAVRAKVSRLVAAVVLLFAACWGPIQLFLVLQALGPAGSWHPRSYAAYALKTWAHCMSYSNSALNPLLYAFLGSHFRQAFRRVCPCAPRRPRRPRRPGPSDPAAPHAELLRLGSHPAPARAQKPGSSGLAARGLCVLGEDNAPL
SMILES,outcome,activation
NS(=O)(=O)c1cc(C(=O)NN2C[C@H]3[C@H]4CCC(C4)[C@H]3C2)ccc1Cl,inactive,–
FC(F)(F)C(F)(F)C(F)(F)C(F)(F)C(F)(F)C(F)(F)C(F)(F)C(F)(F)C(F)(F)C(F)(F)F,–,-3.4% [at 6.97 µM]
O=C(O)c1c(Cl)cccc1Cl,inactive,–
O=c1[nH]cccc1O,inactive,–
CCCCCCCCCCOS(=O)(=O)O,inactive,–
CC1OC(=O)C(C)OC1=O (stereo not given),inactive,–
CCN(CC)c1ccc2c(-c3ccc(S(=O)(=O)O)cc3S(=O)(=O)[O-])c3ccc(=[N+](CC)CC)cc-3oc2c1,inactive,–
OC1OCCOC1O (stereo not given),inactive,–
COc1ccc(-c2coc3cc(O)ccc3c2=O)cc1,inactive,–
CCOC(=O)c1ccccc1,inactive,–
CN1CCN(CC(=O)N2c3ccccc3C(=O)Nc3cccnc32)CC1,–,7.1% [at 6.97 µM]
N=C(N)c1ccc(OCCCOc2ccc(C(=N)N)cc2)cc1,inactive,–
CC1(C)C(=O)C(C)(C)C1=O,inactive,–
O=C(O)C[C@H](O)C[C@H](O)/C=C/c1c(C2CC2)nc2ccccc2c1-c1ccc(F)cc1,–,-0.214% [at 15.8 µM]
CC(C)(O)c1ccccc1CC[C@@H](SCC1(CC(=O)O)CC1)c1cccc(/C=C/c2ccc3ccc(Cl)cc3n2)c1,inactive,–
CC1=CC(=O)CC(C)(C)C1(O)/C=C/C(C)=C\C(=O)O (stereo not given),inactive,–
CCCCCCCCCCCCCC(=O)OCC(O)CO (stereo not given),inactive,–
NS(=O)(=O)c1cc(-c2nn[nH]n2)c(NCc2cccs2)cc1Cl,inactive,–
O=C1O[C@@H]2[C@@H](O)[C@H](O)O[C@@H]2[C@H]1O,inactive,–
CCCCOCCOC(=O)c1cccnc1,inactive,–

SMILES,outcome,activation
Cc1nc(C)nc(N2C[C@@H](C)N(c3ccnc([C@@H](C)O)n3)[C@@H](C)C2)n1,inactive,–
CCCCOCCOC(=O)COc1cc(Cl)c(Cl)cc1Cl,inactive,–
CN1CCN(C2=Nc3cc(F)ccc3Cc3ccccc32)CC1,inactive,–
CC1=NC(C)OC1C (stereo not given),inactive,–
CCCCCCCC[N+](CCCCCCCC)(CCCCCCCC)CCCCCCCC,inactive,–
CC1=C2[C@@H]([C@H](C)CC[C@H]2/C=C(\C)C(=O)O)[C@H](O)C1,inactive,–
CC(=O)C(C)=O,inactive,–
Cc1cc(O)c2c(c1)C(=O)c1cccc(O)c1C2=O,inactive,–
O=C(c1ccccc1)c1ccc(Cl)cc1,inactive,–
CCN(CC)CC(=O)Nc1c(C)cccc1C(=O)OC,inactive,–
CO[C@H]1O[C@H](CO)[C@@H](O)[C@H](O)[C@H]1O,inactive,–
CCNC(=O)NCCCOc1cccc(CN2CCCCC2)c1,inactive,–
O=C(O)CCCCCCC(=O)O,inactive,–
CCn1nc(Cc2ccccc2)cc1C1CCN(C[C@H]2C[C@H](N(C)[C@@H](C(=O)O)C(C)C)C[C@@H]2c2cccc(F)c2)CC1,inactive,–
CCCCC/C=C/CC1CC(=O)OC1=O (stereo not given),inactive,–
Cc1c(C2(c3cc(Br)c(O)c(Br)c3C)OS(=O)(=O)c3ccccc32)cc(Br)c(O)c1Br,inactive,–
CCC(C)(C)C(=O)O,inactive,–
CC(C)NCC(O)COc1ccc(COCCOC(C)C)cc1 (stereo not given),inactive,–
CCCCCCCCCCc1ccccc1,inactive,–
OCCCc1cccnc1,inactive,–
